Hits are enriched below; roughly 10% of the tested compounds scored in any of these assays.
JMJD2A Tudor inh: blocks the human JMJD2A Tudor domain. O75164. AlphaScreen JMJD2A-Tudor / H3K4me3 peptide binding. Potency, µM (titrated, usually from 114 µM), for the others: at the highest dose activity change, negative = inhibition, actives largely listed as inhibitors. hit rate 4.4% among 390,000. AID 504339; note: potency is the fitted concentration of half-maximal effect; % is set by controls: 0 for no effect and ±100 for the full control effect; nearly all actives have a fitted effect of over 50% in size
Six1-Eya2 inh: blocks human Six1 binding to Eya2; Q15475+O00167; AlphaScreen GST-Six1/His-Eya2 binding, biochemical; active compounds read low; activity change, % (test concentration not listed); hit rate 0.56% among 360,000; in the data active = activity change below about -65%; inconclusive = mostly about -30% to -63%; note: % is set by controls: 0 for no effect and ±100 for the full control effect
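Six1/Eya2 binding was read as AlphaScreen signal after compounds were pinned into GST-Six1 plus His-tagged Eya2 (5X stock 250/500 nM) in pH 8.0 Tris/NaCl/TCEP buffer, beads added, then incubated 1 h, 37 C, dark.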
G9a inh: inhibitors of human histone lysine methyltransferase G9a | AID 504332 | Q96KQ7 | Potency, µM (series often up to 102 µM), for the others: top-dose activity, negative = inhibition, most hits filed as inhibitors | G9a H3K9 monomethylation, AlphaScreen, 2 h | hit rate 8.8% among 350,000; note: potency is the fitted concentration of half-maximal effect; % is set by controls: 0 for no effect and ±100 for the full control effect; nearly all actives have a fitted effect of over 75% in size
Target sequence (Q96KQ7 913-1193 limits assumed): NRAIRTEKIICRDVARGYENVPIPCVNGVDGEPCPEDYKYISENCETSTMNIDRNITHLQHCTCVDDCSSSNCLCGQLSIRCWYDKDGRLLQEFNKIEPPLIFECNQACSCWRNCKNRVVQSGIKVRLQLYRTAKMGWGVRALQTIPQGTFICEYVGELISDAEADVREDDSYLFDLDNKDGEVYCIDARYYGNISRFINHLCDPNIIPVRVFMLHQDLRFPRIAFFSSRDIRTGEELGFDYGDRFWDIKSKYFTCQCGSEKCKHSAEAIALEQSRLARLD
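Methyltransferase reactions run at room temperature for 2 h (20 nM enzyme, 500 nM biotin-H3K9 peptide, 20 uM SAM) after a 15 min compound preincubation; product detected by AlphaScreen beads and anti-H3K9me1 antibody.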
CtBP-E1A blk: inhibitors of CtBP/E1A interaction | hit rate 0.49% among 340,000 | activity change, % (no concentration beside the values) | AlphaScreen GST-E1A/His-CtBP binding, 1536-well; active compounds read low; in the data active = activity change below about -65%; inconclusive = mostly about -30% to -63%; note: % is set by controls: 0 for no effect and ±100 for the full control effect
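Steps: dispense buffer (Tris pH 8.0, NaCl 300 mM, TCEP 1 mM, BSA, Tween 20); add 5X protein mix (GST-E1A, His-CtBP, 125 nM each); pin 23 nL compound; 2 h at 37 °C, dark; add 5X beads (50 ug/mL); 1 h; read.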
HP1b binding inh: blocks HP1-beta chromodomain binding to methylated histone tails; P83916; AlphaScreen HP1-beta / biotin-H3K9me3 peptide binding; Potency, µM (top dose mostly 114 µM), without a hit: at the highest dose activity change, negative = inhibition, actives largely listed as inhibitors; hit rate 0.56% among 390,000; AID 540317; note: potency is the fitted concentration of half-maximal effect; nearly all actives have a fitted effect of over 70% in size
Target sequence (P83916 whole entry, looked up): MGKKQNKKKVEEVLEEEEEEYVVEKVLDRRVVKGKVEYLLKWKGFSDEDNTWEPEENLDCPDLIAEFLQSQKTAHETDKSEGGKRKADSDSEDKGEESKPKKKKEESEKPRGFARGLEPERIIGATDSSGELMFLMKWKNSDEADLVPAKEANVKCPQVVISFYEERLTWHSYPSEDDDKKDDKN
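Compound inhibition of the preformed complex between 50 nM HP1-beta and 50 nM biotinylated H3K9me3 peptide was read by AlphaScreen. Buffer was PBS pH 7.4 with 0.01% Tween-20. Incubations ran 30 min at room temperature, with 10 ug/mL donor/acceptor beads.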
BAZ2B block: BAZ2B (human) inhibition | AlphaScreen BAZ2B-H3K14Ac peptide displacement | Q9UIF8 | hit rate 4.4% among 360,000 | Potency, µM (doses to about 114 µM), for inactives: at the highest dose activity change, negative = inhibition, hits mostly inhibitors | AID 504333; note: potency is the fitted concentration of half-maximal effect; % is set by controls: 0 for no effect and ±100 for the full control effect; nearly all actives have a fitted effect of over 60% in size
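Protein-peptide AlphaScreen: BAZ2B 50 nM, b-H3K14Ac 50 nM, 1x PBS pH 7.4 + 0.01% Tween-20. Preincubation 30 min RT; cpd 30 min RT (top 110 uM); beads 20 min RT, light-protected.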
Active calls of the source: *; ? = inconclusive; · = no result shown; [ ] = remark or other dose. Unless noted, calls come from the whole dose curve; as a rule, active = well fitted inhibition curve with a large enough effect; inconclusive = small, poorly fitted or top-dose-only effect; inactive = no such curve, though single readings can be large or run the other way.

SMILES | JMJD2A Tudor inh | Six1-Eya2 inh | G9a inh | CtBP-E1A blk | HP1b binding inh | BAZ2B block
O=C(Nc1cccc2[nH]c([C@H]3C[C@H](O)[C@@H](CO)O3)nc12)NC(c1ccccc1)c1ccccc1 | · | -4 | · | 2 | · | ·
CCn1c(CNC(=O)c2ccc(OC)cc2)nnc1SCC(=O)Nc1ccccc1 | -15% | · | -2%[59 µM] | · | 23% | -6%
Cc1occc1-c1n[nH]c(=S)n1-c1ccccc1 | 7.1µM* | -16 | 5µM* | -2 | 25% | -7%
CC(C)(C)c1ccc2c(c1)N(CC(=O)O)C(=O)CO2 | -8% | 2 | -29% | 1 | 36% | -34%
O=C(Nc1cc(C(F)(F)F)ccc1Cl)c1cc(-c2cccs2)nc2ccccc12 | -3% | · | 4%[59 µM] | · | 33% | -1%
Cc1ccc(-c2nc3ccccc3o2)cc1NC(=S)NC(=O)c1cc2ccccc2o1 | 0% | 1 | 50µM* | 9 | 25% | 0%
COc1ccccc1NC(C)=[N+](C)CCNS(=O)(=O)c1ccc(Cl)cc1 | ? | 4 | ? | 0 | ? | 25µM*
O=C(c1cc(COc2ccc(F)cc2Cl)on1)N1CCCCCCC1 | 20µM* | 6 | 62% | 19 | 79% | 46%
Cc1ccc(CNC(=O)c2nn(C)c3c2CSc2ccc(C)cc2-3)cc1 | -2% | · | -10%[12.7 µM] | · | 22% | -9%
CN(C(=O)c1cnccn1)c1nnc(-c2cnccn2)s1 | -21% | -3 | -8%[2.33 µM] | 0 | 14% | -3%
O=c1c(-c2cc(F)cc(F)c2)nc2cnc(N3CCOCC3)nc2n1CCc1ccccc1 | · | · | 15%[0.501 µM] | · | · | ·
COC(=O)c1ccccc1NC(=O)N1CCC(N2CCN(Cc3ccc(F)cc3)C(=O)C2=O)CC1 | -15% | · | -1%[59 µM] | · | -3% | -3%
CCOc1ccccc1C1Nc2ccccc2-c2nnc(SCc3ccccc3)nc2O1 (stereo unspecified) | -10% | · | ? | · | 3% | -23%
CCOc1ccc(C(Nc2cccnc2)c2cc(Cl)c3cccnc3c2O)cc1 (stereo unspecified) | 40µM* | ? | · | -68* | ? | 45µM*
C[C@@H](CN(C)C)CN1c2ccccc2CCc2ccccc21 | · | · | 11%[21.5 µM] | · | · | ·
Cc1nc2c(C)cccn2c1/C(O)=C1\C(=O)C(=O)N(CCN2CCOCC2)C1c1ccncc1 (stereo unspecified) | 5.6µM* | 10 | -51%[12.7 µM] | 0 | ? | 79µM*
CCN(Cc1ccccc1)c1ccc(/C=N/N=C(N)N)cc1 | 35µM* | -15 | ? | -28 | ? | ?
COc1ccc(C)cc1NC(=O)C1CCN(S(=O)(=O)c2ccc3[nH]c(=O)oc3c2)CC1 | -26% | · | -1%[59 µM] | · | -10% | -3%
Cc1cccc(C)c1-n1ncc(C(=O)Nc2ccc3c(c2)OCCO3)c1C1CCN(C(=O)OC(C)(C)C)CC1 | ? | · | -42%[59 µM] | · | -17% | -19%[57.1 µM]
COC(=O)c1c(C)n(-c2ccccc2)c2ccc(O)cc12 | ? | -11 | -3%[0.0925 µM] | -12 | -7% | -35%
Cc1[nH]c(=O)c(Cc2ccccc2)c(O)c1C#N | -13% | -9 | · | 1 | 5% | ·
Cc1ccc(C)c(OCCCC(=O)N2CCOCC2)c1 | ? | 6 | 45µM* | 3 | 4% | 1%
COc1ccccc1-n1ncc2c(=O)[nH]c(SCC(=O)Nc3cccc(F)c3)nc21 | -13% | · | 2%[59 µM] | · | 3% | -4%
COc1ccccc1Nc1nc(NCc2ccco2)c2ccccc2n1 | -31% | -3 | 50µM* | -5 | 11% | ?
CCc1nc(Nc2ccc(N3CCN(C(C)=O)CC3)cc2)c2oc3ccccc3c2n1 | ? | -17 | ? | -5 | 0% | 50µM*

From PubChem BioAssay
